DT40 TDP1 no CPT: qHTS for Inhibitors of human tyrosyl-DNA phosphodiesterase 1 (TDP1): qHTS in cells in absence of CPT | AID 686978, 2013 | 15% of 420,000 active | Potency, µM (series often up to 46.2 µM), most hits filed as inhibitors | DT40 Tdp1-/- hTDP1 cells, no CPT, ATP luminescence, 48 h; also: nearly all actives have a fitted effect of over 55% in size
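A cellular qHTS used chicken DT40 cells lacking endogenous Tdp1 but carrying stably transfected human TDP1. Compounds were applied without camptothecin, and cell growth kinetics were judged by ATP-dependent luminescence after ≥48 hr.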
HT1080NT lethal: qHTS for induction of synthetic lethality in tumor cells producing 2HG: qHTS for the HT-1080-NT fibrosarcoma cell line | HT-1080-NT fibrosarcoma viability, CellTiter-Glo ATP luminescence, 48 h | Potency, µM (titrated, usually from 46.1 µM), usual class: cytotoxic | 1.6% of 360,000 active;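 also: NT is the 2HG producing partner of a matched IDH1 knockdown line; nearly all actives have a fitted effect of over 55% in size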
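HT-1080-NT; 750 cells/well; 5% FBS RPMI; 48 h compound, 37 degrees C; CellTiter-Glo luminescence; curve fitting and curve-class assignment.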
IL-1B inflam inh: qHTS for Inhibitors of Inflammasome Signaling: IL-1-beta AlphaLISA Primary Screen | AID 743279, 2014 | 4.7% of 360,000 active | THP-1 LPS/ATP IL-1B secretion, AlphaLISA, 16 h; stronger effect = lower value | activity change, % at 57.5 µM; in the data active = activity change below about -50%; inconclusive = mostly about -30% to -49%
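THP-1 cells pretreated 1 hr with compounds (up to 57.5 uM final), then stimulated with LPS (250 ng/mL final) plus ATP (1.25 mM final); secreted IL-1B measured by AlphaLISA after 16 hr, decreased signal indicating inhibition.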
HT1080 IDH1KD tx: qHTS for induction of synthetic lethality in tumor cells producing 2HG: qHTS for the HT-1080-IDH1KD cell line; HT-1080 IDH1 knockdown viability, ATP luminescence, 48 h; Potency, µM (doses to about 46.1 µM), most hits filed as cytotoxic; 2% of 360,000 active
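Assay cells: HT-1080 with IDH1 knockdown, 750 per well, RPMI/5% FBS. Exposure: 48 h at 37 °C following 2 h pre-incubation. Read: CellTiter-Glo luminescence; fitted concentration-response, curve class assigned.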
ELG1 DNA repair: qHTS screen for small molecules that inhibit ELG1-dependent DNA repair in human embryonic kidney (HEK293T) cells expressing luciferase-tagged ELG1 | Potency, µM (titrated, usually from 46.1 µM), actives largely listed as inhibitors | 2.3% of 330,000 active | HEK293T ELG1-luciferase reporter, luminescence, 16 h; DNA damage induced by 5-fluorouridine; also: nearly all actives have a fitted effect of over 55% in size
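5-Fluorouridine DNA damage + compound/DMSO, 2,000 cells/well, 16 h, 37 °C/5% CO2. ONE-Glo, 30 min RT, luminescence. Readout = decrease in reporter signal.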
TDP1 cell CPT: qHTS for Inhibitors of human tyrosyl-DNA phosphodiesterase 1 (TDP1): qHTS in cells in presence of CPT. AID 686979, 2013. Potency, µM (highest dose often 46.2 µM), usual class: inhibitors. 12% of 420,000 active. chicken DT40 Tdp1-/-;hTDP1 cells + 20 nM CPT, ATP luminescence, 48 h; also: nearly all actives have a fitted effect of over 55% in size
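Chicken DT40 Tdp1-/- cells complemented with human TDP1, 400 cells/well, exposed to compounds plus 20 nM camptothecin for at least 48 h at 37 C; viability read as ATP content by CellTiter-Glo luminescence.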
A number is an active result; 0 = inactive; ? = inconclusive; - = no result shown; [ ] = another dose, or the depositor's remark. Compounds with a hit are over-represented: about 19% of the library has one in this group of screens. Unless noted, calls follow the shape of the dose curve; as a rule, active = well fitted curve in the direction sought with a large enough effect; inconclusive = small, poorly fitted or top-dose-only effect, or another doubt; inactive = no such curve, though single readings can be large; an effect the other way counts as inactive or inconclusive.

SMILES	DT40 TDP1 no CPT	HT1080NT lethal	IL-1B inflam inh	HT1080 IDH1KD tx	ELG1 DNA repair	TDP1 cell CPT
CCCN=C1N(C)C[C@@H]2[C@@H]3C(=O)N(C)C(=O)[C@@H]3[C@](C)(C(=O)OC)N12	0	0	0	0	?	0
Cc1cc(C)cc(NC(=O)N2CCN3CCCCC3C2)c1 (stereo not given)	0	-	-	-	-	0
C=C(C)Cn1c(N2CCC(Cc3ccccc3)CC2)nc2c1c(=O)[nH]c(=O)n2C	?	?	0	?	?	?
CC1(Cc2cc(Cl)ccc2C(F)(F)F)C(=O)Nc2cc(F)ccc21 (stereo not given)	15µM	?	0	?	-	26µM
COc1ccc(-c2nc3cnc(N4CCNCC4)nc3n(-c3ccc(OC)cc3)c2=O)cc1	?	-	-	-	-	18µM
CC(C)OCCCNC(=O)C(=O)Nc1c2c(nn1-c1ccccc1)CS(=O)(=O)C2	0	-	-	-	-	0
O=C(c1nc(-c2ccc(Cl)cc2)n2c1CCCCC2)N1CCN(c2ccccc2)CC1	21µM	-	-	-	-	?
COc1ccc(/C=C2\SC(=S)N(CCCC(=O)Nc3ccc(C(=O)O)cc3)C2=O)cc1OC	0	0	0	0	0	0
CS(=O)(=O)c1ccc2nc(NC(=O)c3ccco3)sc2c1	?	?	0	?	?	?
CC(C)C(=O)N1c2ncnn2C2(CCCCC2)[C@@H]2CCCC[C@@H]21	10µM	-	-	-	-	16µM
COc1cc(/C=C(/C(=O)c2cccs2)c2nc3ccccc3[nH]2)cc(OC)c1O	16µM	?	-98	?	?	?
N/C(Cc1ccc(Cl)cc1)=N\OC(=O)CCc1ccccc1	?	0	0	0	-	0
CCOc1ccc(Cl)cc1C1=CC(=O)C[C@H](c2ccc(OC)cc2)C1	4.11µM	2.06µM	0	4.11µM	0	2.91µM
O=C(NNC(=O)c1ccc(-c2ccc([N+](=O)[O-])cc2)o1)c1ccncc1	0	0	0	0	0	0
COc1ccc(-c2nnc(-c3ccccc3)o2)cc1OC	?	0	?	0	?	0
Cc1c(Cl)cccc1NC(=O)CSc1nc(=O)[nH]c2c1CCC2	0	-	-	-	-	0
Cc1cc(Br)c(NC(=O)COn2nnc3ccc(S(C)(=O)=O)cc32)c(Br)c1	0	0	-65.5	0	0	0
S=C(NCCC1=CCCCC1)NCc1ccco1	10µM	0	0	?	0	16µM
COCCn1c(SCc2cc(C(C)=O)ccc2OC)nc2cc(Cl)ccc2c1=O	0	0	0	0	?	0
Cc1noc(C)c1S(=O)(=O)Nc1ccc2c(c1)C(=O)N([C@H](C)CO)C[C@H](C)[C@@H](CN(C)S(=O)(=O)c1ccc(F)cc1)O2	0	0	0	0	0	0
COc1cc(-c2nnc(-c3cc(OC)c(OC)c(OC)c3)o2)cc(OC)c1OC	2.1µM	0	0	0[9.24 µM]	8.2µM	1.8µM
CC1CCN(Cc2c(C(=O)N/N=C/c3ccc(C(F)(F)F)cc3)nnn2-c2nonc2N)CC1	?	?	0	25.9µM	0	?
Cc1ccccc1NC(=O)COc1ccccc1C(=O)Nc1ccccc1	0	0	-	0	-	0
CC(=O)c1ccc(Oc2ncnc(N)c2[N+](=O)[O-])cc1	?	0	0	0	0	23.1µM
C=C1CC[C@@H]2[C@](C)(CCC[C@@]2(C)/C=C/[C@@H](O)C(C)(C)O)[C@H]1CC(=O)NCCS(=O)(=O)O	0	0	0	0	-	0
SMILES	DT40 TDP1 no CPT	HT1080NT lethal	IL-1B inflam inh	HT1080 IDH1KD tx	ELG1 DNA repair	TDP1 cell CPT
CCN(CC)C(=O)CSc1nc2ccccc2c(=O)n1CCC(=O)N1CCN(c2ccccc2)CC1	?	0	0	0	0	16µM
Cc1cc(O)c(C(C)C)cc1NC(=O)Nc1cccc2ccccc12	?	0	-66.0	0	?	0
Cc1cccc(NC(=O)Cn2c(O)c(N=NC(N)=S)c3ccccc32)c1	15µM	?	0	?	?	23µM
COc1ccc(NC(=O)CCS(=O)(=O)c2ccc3nc(C)sc3c2)cc1OC	0	0	0	0	0	0
COC(=O)c1scc(-c2ccc(C)cc2)c1S(=O)(=O)N1CCN(c2ccccc2)CC1	9.2µM	-	-	-	-	12µM
Cc1ccc(S(=O)(=O)CCC(=O)N(CCN2CCOCC2)c2nc3ccccc3s2)cc1	16.4µM	0	0	0	?	20.6µM
O=S(=O)(c1ccccc1)N(CC1CO1)c1cccc2ccccc12 (stereo not given)	23µM	0	-69	?	0	21µM
O=C1N=c2ccccc2=C1c1sc(=S)n(NC(=O)c2ccccc2)c1O	?	0	0	0	0	18µM
COc1cc(C)ccc1OCC(=O)NC1CCCCCC1	?	0	0	0	?	0
COc1ccc(/C=N/NC(=O)c2[nH]c3ccc(Br)cc3c2-c2ccccc2)cc1	0.92µM	0.0366µM	0	0.0052µM	0	0.82µM
Cc1ccc(S(=O)(=O)NC(=O)C2(C)CCN2C(=O)C2(c3ccc(Cl)cc3)CCC2)cc1 (stereo not given)	0	0	0	0	-	0
CN(C)CCN(C(=O)c1ccc(C(=O)c2ccccc2)cc1)c1nc2cc3c(cc2s1)OCO3	?	0	0	0	0	0
NNC(=O)c1ccc(S(=O)(=O)N2CCc3ccccc32)cc1	0	0	0	0	0	0
Cc1sc2ncn(CC(=O)N(C)c3ccc(C(C)C)cc3)c(=O)c2c1S(=O)(=O)N1CCC(C)CC1	23µM	-	-	-	-	23µM
O=C(CSc1nnc(CNC(=O)c2c(F)cccc2Cl)o1)NCc1ccccc1	0	0	0	0	0	?
CCOC(=O)c1ccc(N2C(=O)c3n[nH]c(-c4cccs4)c3C2c2ccc(OCC)cc2)cc1 (stereo not given)	12µM	-	-	-	-	29µM
COc1ccc(OC)c(-c2nnc3n2N=C(c2ccc(OC(F)F)c(OCC4CC4)c2)CS3)c1	-	-	-	-	12µM	-
CC(=O)/C=C1\OCc2ccccc21	0	0	0	0	-	0
COc1ccc(OC)c(C=C2CCc3ccccc3C2=O)c1	?	?	0	?	-	20.6µM
CC(=O)c1ccccc1NC(=O)c1cc(S(=O)(=O)N2CCOCC2)ccc1N1CCCC1	21µM	0	0	0	?	?
COc1ccc([C@@H]2C[C@H]3[C@@H](CN2S(=O)(=O)c2ccccc2)C(=O)C[C@@H](c2ccccc2)N3S(=O)(=O)c2ccc(C)cc2)cc1	0	0	0	0	-	0
O=C(CCNc1n[nH]c(=O)[nH]c1=O)N/N=C\c1cccc(OCc2ccccc2)c1	0	0	0	0	0	0
